Results from the supplement of paper PMC11634586.
Structures can show the parent of a compound that is named as a salt. A number with no mark means an inactive call.

Test system: NCI-H1688
Assay: inhibition of cell viability relative to untreated control (fraction); higher = stronger growth inhibition, active = 0.5 or more
Details: 30 µM; 24 h
Method in brief: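 Compounds from a natural compound library (TargetMol) were tested at 30 µM on NCI-H1688 small cell lung cancer cells for 24 h at 37°C under 5% CO2. Cell Counting Kit-8 absorbance at 450 nm, read in triplicate, gave the viability. The values express inhibition of cell viability as a fraction relative to untreated cells.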

SMILES	inhibition of cell viability
O=c1c(O[C@@H]2O[C@H](CO)[C@H](O)[C@H](O)[C@H]2O)c(-c2ccc(O)c(O)c2)oc2cc(O)cc(O)c12 [Hyperoside]	-0.0387
N[C@H]1C(O)O[C@H](CO)[C@@H](O)[C@@H]1O (some centres not stated) [Glucosamine]	-0.173
COc1cc2ccc(=O)oc2cc1O [Scopoletin]	-0.00563
Oc1cc2c(cc1O)[C@@H]1c3ccc(O)c(O)c3OC[C@]1(O)C2 [Hematoxylin]	0.0369
NC1C(O)O[C@H](CO)C(O[C@@H]2O[C@H](CO)C(O[C@@H]3O[C@H](CO)[C@@H](O)[C@H](O)[C@H]3N)[C@H](O)C2N)C1O (some centres not stated) [Chitosan]	0.266
O=C(O)C1=CO[C@@H](O[C@@H]2O[C@H](CO)[C@@H](O)[C@H](O)[C@H]2O)[C@@H]2C(CO)=CC[C@H]12 [Geniposidic Acid]	-0.0628
C[C@@H]1O[C@@H](O[C@H]2C(=O)c3c(O)cc(O)cc3O[C@@H]2c2ccc(O)c(O)c2)[C@H](O)[C@H](O)[C@H]1O [Astilbin]	-0.0142
CC1=C(/C=C/C(C)=C/C=C/C(C)=C/C=C/C=C(C)/C=C/C=C(C)/C=C/C2=C(C)CCCC2(C)C)C(C)(C)CCC1 [Beta-Carotene]	0.426
O=C(O[C@@H]1Cc2c(O)cc(O)cc2O[C@@H]1c1cc(O)c(O)c(O)c1)c1cc(O)c(O)c(O)c1 [(-)-Epigallocatechin Gallate]	0.0795
OCCc1ccc(O)cc1 [Tyrosol]	0.0116
C=CC[C@@H]1/C=C(\C)C[C@H](C)C[C@H](OC)[C@H]2O[C@@](O)(C(=O)C(=O)N3CCCC[C@H]3C(=O)O[C@H](/C(C)=C/[C@@H]3CC[C@@H](O)[C@H](OC)C3)[C@H](C)[C@@H](O)CC1=O)[C@H](C)C[C@@H]2OC [Tacrolimus (FK506)]	0.0216
CC(/C=C/C=C(\C)C(=O)O[C@@H]1O[C@H](CO[C@@H]2O[C@H](CO)[C@@H](O)[C@H](O)[C@H]2O)[C@@H](O)[C@H](O)[C@H]1O)=C\C=C\C=C(C)\C=C\C=C(/C)C(=O)O[C@@H]1O[C@H](CO[C@@H]2O[C@H](CO)[C@@H](O)[C@H](O)[C@H]2O)[C@@H](O)[C@H](O)[C@H]1O [Crocin]	0.267
OC[C@H]1O[C@H](O[C@]2(CCl)O[C@H](CCl)[C@@H](O)[C@@H]2O)[C@H](O)[C@@H](O)[C@H]1Cl [Sucralose]	0.0847
COc1ccc(-c2cc(=O)c3c(O)cc(O[C@@H]4O[C@H](CO[C@@H]5O[C@@H](C)[C@H](O)[C@@H](O)[C@H]5O)[C@@H](O)[C@H](O)[C@H]4O)cc3o2)cc1O [Diosmin]	-0.00104
O=C(O)[C@@H](O)[C@H](O)[C@H](O)[C@@H](O)C(=O)O [Mucic Acid]	0.0761
O=C1c2cccc(O)c2C(=O)c2c(O)cc(CO)cc21 [Aloe-emodin]	0.373
CC(C)=CCC[C@](C)(O)[C@H]1CC[C@]2(C)[C@@H]1[C@H](O)C[C@@H]1[C@@]3(C)CC[C@H](O)C(C)(C)[C@@H]3[C@@H](O[C@@H]3O[C@H](CO)[C@@H](O)[C@H](O)[C@H]3O[C@@H]3O[C@@H](C)[C@H](O)[C@@H](O)[C@H]3O)C[C@]12C [Ginsenoside Rg2]	0.155
COc1ccc(C[C@H]2COC(=O)[C@@H]2Cc2ccc(O[C@@H]3O[C@H](CO)[C@@H](O)[C@H](O)[C@H]3O)c(OC)c2)cc1OC [Arctiin]	0.0918
CC(=O)c1c(O)cc(O)cc1O [Phloracetophenone]	0.00993

SMILES	inhibition of cell viability
CN[C@@H]1[C@H](O)[C@H](NC)[C@H]2O[C@@]3(O)C(=O)C[C@@H](C)O[C@H]3O[C@@H]2[C@H]1O [Spectinomycin dihydrochloride]	0.186
CC1(C)CCC[C@]2(C)[C@H]3CC(=O)O[C@]3(C)CC[C@@H]12 [Sclareolide]	0.206
Oc1cc(O)c2c(c1)O[C@H](c1ccc(O)c(O)c1)[C@@H](O)C2 [(+)-Catechin Hydrate]	0.159
OC[C@H]1O[C@H](O[C@H]2O[C@H](CO)[C@@H](O)[C@H](O)[C@H]2O)[C@H](O)[C@@H](O)[C@@H]1O [D-(+)-Trehalose dihydrate]	0.249
COc1cc(CNC(=O)CCCC/C=C/C(C)C)ccc1O [Capsaicin]	0.0438
CC(C)[C@@H]1CC[C@@H](C)C[C@H]1O [L-Menthol]	0.178
CC12CCC(CC1)C(C)(C)O2 [Eucalyptol]	-0.192
OC[C@H]1O[C@@H](OCCc2ccc(O)cc2)[C@H](O)[C@@H](O)[C@@H]1O [Salidroside]	-0.0108
OCc1ccc(O[C@@H]2O[C@H](CO)[C@@H](O)[C@H](O)[C@H]2O)cc1 [Gastrodin]	-0.283
CC[C@]1(O)C[C@H]2CN(CCc3c([nH]c4ccccc34)[C@@](C(=O)OC)(c3cc4c(cc3OC)N(C=O)[C@H]3[C@@](O)(C(=O)OC)[C@H](OC(C)=O)[C@]5(CC)C=CCN6CC[C@]43[C@@H]65)C2)C1 [Vincristine sulfate]	0.847 (active)
OCc1ccccc1O[C@@H]1O[C@H](CO)[C@@H](O)[C@H](O)[C@H]1O	-0.21
Cc1cc(O)c2c(c1)C(=O)c1cccc(O)c1C2=O [Chrysophanic Acid]	-0.28
CC(C)[C@H](NC(=O)[C@H](CC(=O)O)NC(=O)[C@H](CCCCN)NC(=O)[C@@H](N)CCCN=C(N)N)C(=O)N[C@@H](Cc1ccc(O)cc1)C(=O)O [Thymopentin]	0.0248
Cc1ccc(C(C)C)cc2c(C)ccc1-2 [Guaiazulene]	0.0813
Cn1c(=O)c2nc[nH]c2n(C)c1=O [Theophylline]	-0.0544
C[N+](C)(C)CC(O)CC(=O)[O-] (racemic) [DL-Carnitine]	0.00503
O=C(O)CCCC[C@@H]1CCSS1 [Thioctic acid]	-0.0532
C=C1CC23CCC4C(C)(C(=O)OC5OC(CO)C(O)C(O)C5O)CCCC4(C)C2CCC1(OC1OC(CO)C(O)C(OC2OC(CO)C(O)C(O)C2O)C1OC1OC(C)C(O)C(O)C1O)C3 (configuration not stated) [Dulcoside B]	0.0729
